The list is not random: actives were taken first. Their share in the collection is about 11%.
Pf growth 48h: P. falciparum growth inhibition at 48 hours (one generation). 310,000 compounds, 5.9% hits. Potency, µM (top dose mostly 28.7 µM), inactives show at the highest dose activity change, negative = inhibition, usual class: inhibitors. P. falciparum luciferase growth in erythrocytes, 48 h
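Parasite viability was followed by luminescence of a genomically integrated firefly luciferase. Cultures held 0.1% parasitemia at 2% hematocrit (final), incubated under 5% CO2 at 37 C.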
Pf growth 96h: inhibits malaria parasite growth, 96 h. P. falciparum luciferase reporter growth, 96 h. Potency, µM (doses to about 28.7 µM), without a hit: top-dose activity change, negative = inhibition, most hits filed as inhibitors. 320,000 compounds, 6.9% hits
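96 h incubation, 37 C, 5% CO2, of luciferase-reporter P. falciparum-infected RBCs (2% hematocrit, 0.05% parasitemia final) with test compounds; endpoint luminescence.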
HCV inhibitor: inhibitors of hepatitis C virus infection; Huh7.5.1 HCVcc-Cre infection, luciferase reporter, 44 h; 340,000 compounds, 3.4% hits; Potency, µM (top dose mostly 41.8 µM), for inactives: at the highest dose activity change, negative = inhibition, most hits filed as inhibitors
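Cells seeded at 1,000/well and cultured 4 h, then compounds added followed by HCVcc-Cre virus (~0.5 moi). After 44 h further culture, luciferase substrate was added, plates held 15 min at room temperature, and luminescence read for 15 sec.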
AmpC inh no detg: AmpC beta-lactamase inhibition without detergent; P00811; 330,000 compounds, 0.52% hits; Potency, µM (highest dose often 57.1 µM), for inactives: top-dose activity change, negative = inhibition, most hits filed as inhibitors; AmpC nitrocefin hydrolysis, absorbance 480 nm, 0.0001% Triton; AID 485341;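 also: plate controls were no compound for no effect and no enzyme for full effect; nearly all actives have a fitted effect of over 20% in size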
Target sequence (P00811 whole entry, looked up): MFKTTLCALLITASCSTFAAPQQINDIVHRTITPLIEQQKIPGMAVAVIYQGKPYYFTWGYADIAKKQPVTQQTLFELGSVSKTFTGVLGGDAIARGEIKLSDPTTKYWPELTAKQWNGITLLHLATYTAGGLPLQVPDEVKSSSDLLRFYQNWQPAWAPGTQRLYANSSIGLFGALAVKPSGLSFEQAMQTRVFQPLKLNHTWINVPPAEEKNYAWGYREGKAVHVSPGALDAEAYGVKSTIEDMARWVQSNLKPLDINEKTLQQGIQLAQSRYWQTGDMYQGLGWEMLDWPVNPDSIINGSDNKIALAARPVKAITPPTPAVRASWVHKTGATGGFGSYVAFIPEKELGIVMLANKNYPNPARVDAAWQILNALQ
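20 mM phosphate pH 7.0 + 0.01% (detergent screen) or 0.0001% Triton X-100; 5.3 nM AmpC reagent; cpd preinc 15 min RT; nitrocefin (800 uM stock) to start; A480 q20 s × 4 min; Activity was normalised to no-enzyme and no-compound control wells.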
AMA1-RON2 inh: inhibitors of Plasmodium falciparum AMA1-RON2 interaction. Potency, µM (titrated, usually from 58.2 µM), inactives show at the highest dose activity change, negative = inhibition, most hits filed as inhibitors. AlphaScreen AMA1-biotinylated RON2 peptide binding. 360,000 compounds, 0.2% hits;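 also: 0% = vehicle wells and -100% = peptide control; nearly all actives have a fitted effect of over 45% in size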
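AMA1 (3D7) with his tag at 25 nM final met compounds first, then biotinylated RON2 peptide at 25 nM; detection used donor plus acceptor beads, 10 µg/mL apiece, read by AlphaScreen after 30 min at room temperature.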
AmpC inh detg: inhibitors of E. coli AmpC beta-lactamase with detergent | P00811 | AmpC hydrolysis of nitrocefin, absorbance 480 nm, 0.01% Triton | Potency, µM (highest dose often 114 µM), without a hit: top-dose activity change, negative = inhibition, actives largely listed as inhibitors | 370,000 compounds, 0.041% hits;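 also: 0% = no-compound wells and -100% = no-enzyme wells; nearly all actives have a fitted effect of over 25% in size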
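AmpC (5.3 nM in the dispensed reagent) in 20 mM phosphate pH 7.0 with 0.01% (detergent screen) or 0.0001% Triton X-100 was preincubated with compounds for 15 min at room temperature. Nitrocefin was then added from an 800 uM solution, and hydrolysis was followed at 480 nm.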
Numbers without * were called inactive; [ ] = dose if it differs, or a comment. Calls follow the shape of the dose curve; as a rule, active = well fitted curve in the direction sought with a large enough effect; inconclusive = small, poorly fitted or top-dose-only effect, or another doubt; inactive = no such curve, though single readings can be large; an effect the other way counts as inactive or inconclusive. Unless noted, % is scaled to controls: 0 for no effect and ±100 for the full control effect; potency is read from the fitted curve at half-maximal effect.

Results for CNc1nc(Cl)nc2ncn(C)c12 ?
HCV inhibitor: 1%; AMA1-RON2 inh: -2%

Results for Cc1cc(C)nc(N2CCC(CNC(=O)CCc3ccccc3)CC2)n1 ?
Pf growth 48h: inconclusive; Pf growth 96h: 10µM*; HCV inhibitor: -1%; AmpC inh no detg: 71%; AMA1-RON2 inh: -2%; AmpC inh detg: 4%

How did COc1ccc(-c2nc3c4ccccc4ccn3c2CN2CCCCC2)cc1OC do in these assays?
Pf growth 48h: inconclusive; Pf growth 96h: inconclusive; HCV inhibitor: 11µM*; AmpC inh no detg: 67%; AMA1-RON2 inh: -22%; AmpC inh detg: 2%

What do the screens show for `CCN(CC)CCOC(=O)c1ccc(NC(=O)Cn2ncc3c([nH]c4ccc(C)cc43)c2=O)cc1`?
AmpC inh detg: 12%

How did CC(C)c1ccc(-c2csc3ncnc(N4CCN(C)CC4)c23)cc1 do in these assays?
Pf growth 48h: inconclusive; Pf growth 96h: inconclusive; HCV inhibitor: inconclusive; AmpC inh no detg: 152%; AMA1-RON2 inh: -11%; AmpC inh detg: -7%

What do the screens show for `CCc1sc(C(=O)NCc2ccco2)cc1C`?
Pf growth 48h: -2%; Pf growth 96h: 15%; HCV inhibitor: -10%; AmpC inh no detg: -31%; AMA1-RON2 inh: 5%; AmpC inh detg: -8%

Results for O=C(NCCCN1CCOCC1)c1cc(-c2ccc(F)cc2)on1 ?
Pf growth 48h: 45%; Pf growth 96h: 32%; HCV inhibitor: -8%; AmpC inh no detg: 2%; AMA1-RON2 inh: 2%; AmpC inh detg: inconclusive

How did CN1/C(=C\C(=O)Nc2ccc(F)cc2)C(C)(C)c2ccccc21 do in these assays?
Pf growth 48h: 5.2µM*; Pf growth 96h: inconclusive; HCV inhibitor: -9%; AmpC inh no detg: -23%; AMA1-RON2 inh: -1%; AmpC inh detg: -2%

How did O=[N+]([O-])c1cc(Cl)ccc1Nc1ccccc1 do in these assays?
Pf growth 48h: 22%; Pf growth 96h: 0%; HCV inhibitor: 1%; AmpC inh no detg: -23%; AMA1-RON2 inh: 14µM*; AmpC inh detg: 0%

What do the screens show for `CCCCOCCCN1CC(=O)N2[C@@H](Cc3c([nH]c4ccccc34)C2(C)C)C1=O`?
Pf growth 48h: inconclusive; Pf growth 96h: 9.3µM*; HCV inhibitor: 14%; AmpC inh no detg: 118%; AMA1-RON2 inh: 2%; AmpC inh detg: -7%

Results for CCOC(=O)c1c(C)nc2c(c(SC)nn2-c2ccccc2)c1N ?
Pf growth 48h: inconclusive; Pf growth 96h: inconclusive; HCV inhibitor: 10µM*; AmpC inh no detg: 0%; AMA1-RON2 inh: 46%; AmpC inh detg: inconclusive

Results for O=C(Nc1nc2ccccc2s1)C1CCN(S(=O)(=O)c2cc([N+](=O)[O-])ccc2Cl)CC1 ?
Pf growth 48h: inconclusive; Pf growth 96h: inconclusive; HCV inhibitor: inconclusive; AmpC inh no detg: 7.9µM*; AMA1-RON2 inh: -24%; AmpC inh detg: 8%

Results for O=C(O)CCn1cc(/C=C2\SC(=S)NC2=O)c(-c2ccccc2)n1 ?
Pf growth 48h: 3%; Pf growth 96h: 2%; HCV inhibitor: 15%; AmpC inh no detg: -23%; AMA1-RON2 inh: -6%; AmpC inh detg: -5%

Results for CCOc1ccc(-n2c(CC)nc3c(cnn3-c3ccc(Cl)cc3)c2=O)cc1 ?
AmpC inh detg: 1%

What do the screens show for `Cc1cccc(CN2C(=O)N/C(=C/c3ccc(C)s3)C2=O)c1`?
Pf growth 96h: 3.3µM*; HCV inhibitor: inconclusive; AmpC inh no detg: -21%; AMA1-RON2 inh: 1%; AmpC inh detg: -2%

Results for COc1ccc(N(C(=O)c2snc(C(N)=O)c2N)C(C(=O)NCc2ccccc2)c2ccc(O)cc2)cc1OC (centres undefined) ?
Pf growth 48h: inconclusive; Pf growth 96h: 10%; HCV inhibitor: -30%; AmpC inh no detg: 25%; AMA1-RON2 inh: 1%; AmpC inh detg: -2%

What do the screens show for `C=CCN(c1ccc(C(=O)NCCCn2ccnc2)cc1)S(C)(=O)=O`?
Pf growth 48h: 6%; Pf growth 96h: 9.3µM*; HCV inhibitor: 24%; AmpC inh no detg: 2%; AMA1-RON2 inh: -7%; AmpC inh detg: inconclusive

How did CC(=O)Nc1cccc(NC(=O)CSc2cn(CC(=O)N(C(C)C)C(C)C)c3ccccc23)c1 do in these assays?
AmpC inh detg: -4%

Results for CCS(=O)(=O)c1ncc(N(Cc2ccco2)Cc2ccccc2F)c(C(=O)Nc2cccc(Cl)c2)n1 ?
AmpC inh detg: 11%

How did COc1ccc(-c2csc3nc(-c4cccnc4)nc(N4CCC(C(N)=O)CC4)c23)cc1OC do in these assays?
Pf growth 48h: -25%; Pf growth 96h: 0%; HCV inhibitor: -9%; AmpC inh no detg: 280%; AMA1-RON2 inh: 3%; AmpC inh detg: 10%

Results for C=C(C)CNC(=S)N/N=C(\C)c1ccc(OC)cc1 ?
Pf growth 48h: 13µM*; Pf growth 96h: -32%; HCV inhibitor: inconclusive; AmpC inh no detg: -46%; AMA1-RON2 inh: 3%; AmpC inh detg: inconclusive

What do the screens show for `O=C(NCc1cccnc1)/C(=C/c1ccco1)NC(=O)c1ccccc1`?
Pf growth 48h: 28%; Pf growth 96h: 12µM*; HCV inhibitor: -4%; AmpC inh no detg: -7%; AMA1-RON2 inh: 2%; AmpC inh detg: -3%

What do the screens show for `COC(=O)c1c(NC(=O)C2COc3ccccc3O2)sc2c1CCN(Cc1ccccc1)C2` (centres undefined)?
Pf growth 48h: 5.2µM*; Pf growth 96h: inconclusive; HCV inhibitor: inconclusive; AmpC inh no detg: 39%; AMA1-RON2 inh: -12%[11.6 µM]; AmpC inh detg: -9%

What do the screens show for `NC(=O)C1CCCN(C(=S)Nc2cccc3ccccc23)C1` (centres undefined)?
Pf growth 48h: 3%; Pf growth 96h: 13µM*; HCV inhibitor: -5%; AmpC inh no detg: -26%; AMA1-RON2 inh: -4%; AmpC inh detg: -3%

What do the screens show for `C/C(=N\Nc1nc2ccccc2[nH]1)c1ccc(C)o1`?
Pf growth 48h: inconclusive; Pf growth 96h: -12%; HCV inhibitor: 7%; AmpC inh no detg: -28%; AMA1-RON2 inh: 47%; AmpC inh detg: inconclusive

Results for COC(=O)c1ccccc1NC(=O)COC(=O)c1ccco1 ?
Pf growth 48h: 4%; Pf growth 96h: 0%[5.75 µM]; HCV inhibitor: inconclusive; AmpC inh no detg: -19%; AMA1-RON2 inh: -3%; AmpC inh detg: -4%

Screening results as filed in PubChem BioAssay.
